Source: ChEMBL document CHEMBL3988442, “University of Dundee, Small-Polar-MMV Screening Library” (2021)
The campaign covered roughly 48,000 compounds. About 13,000 (27%) showed an effect of 50% or more. The list shows a part of the results.

Tested on: Wolbachia pipientis
Test: Anti-Wolbachia Cell-Based Screen
Assay type: functional
Parameters: scale not given: in the data most compounds retested in dose-response had high values
Conditions: 5 µM

Structure (SMILES) | Percent Effect [%]
COC1CN(CCO)S(=O)(=O)c2ccccc21 (stereo not given) | 103.3
Cn1cc(C2CC(=O)NC23CCN(CC2CC2)CC3)cn1.O=C(O)C(F)(F)F (stereo not given) | -10.6
NC(=O)c1nc2c(s1)CCN(Cc1ccccc1)CC2.O=C(O)C(F)(F)F | -10.1
CC(=O)N1CCCC(c2nc(-c3ccccc3)c[nH]2)C1 (stereo not given) | -5.299
O=C(C1CC(F)(F)C1)N1C[C@@H]2CN(Cc3ccsc3)CCO[C@@H]2C1.O=C(O)C(F)(F)F | 8.794
CC1CN(C)CCN1C(=O)c1cnc2c(cnn2C2CCCC2)c1 (stereo not given) | 101.7
CC(c1ncc(C(C)(C)C)o1)N1CCN(Cc2ccncc2)CC1 (stereo not given) | -8.967
Cc1nc(CNC(C(=O)N2CCOCC2)c2ccccc2)cs1 (stereo not given) | -4.254
CCCC(O)CN1CCC(=O)N(CCOC)Cc2cc3c(cc21)OCO3 (stereo not given) | 110.9
N#Cc1ncn(CCC(=O)Nc2ccc(F)c(F)c2)n1 | 100.3
Cc1cccc(OCc2nnc(SCC3CCCN(C)C3)o2)c1 (stereo not given) | 17.13
CSc1ccc(C(=O)C2CCCN(C(=O)CCn3cncn3)C2)cc1 (stereo not given) | 108
O=C(CCS(=O)(=O)C1CCCC1)NCCc1ccc2c(c1)OCCO2 | -0.351
CN(Cc1ccc(F)cc1)CC1(O)CCN(C(=O)c2ccccc2)C1 (stereo not given) | -10.29
CC(CN1CCC2(CC1)c1nc[nH]c1CCN2S(C)(=O)=O)C(F)(F)F (stereo not given) | -8.098
CC(c1ccccc1)N(C)C(=O)CN1CCCc2cccc(F)c21 (stereo not given) | 5.525
CS(=O)(=O)Cc1noc(CN(Cc2ccco2)c2ccccc2)n1 | -3.718
Cc1nn(Cc2ccccc2)c(C)c1CNC1CCc2ncnn2C1 (stereo not given) | 117.1
CS(=O)(=O)N1CC2(CCN(CC3CCCCC3)C2)Cc2ccccc21 (stereo not given) | 112.5
CCN(C)c1ncnc2c1CCN(Cc1nccs1)CC2.O=C(O)C(F)(F)F.O=C(O)C(F)(F)F | -6.805
O=C(Nc1ccc2c(c1)OC1(CCCC1)O2)c1ccc(=O)[nH]n1 | -12.04
CN(CCCO)Cc1cc(Cl)ccc1OCC(O)CN1CCCCCC1 (stereo not given) | 86.94
NC(=O)NC1(C(=O)N2CCc3c(Cl)cccc3C2)CCCCC1 | -13.57
Cc1nc(N2CCCN(C(=O)c3ccsc3)CC2)c2cnn(C)c2n1 | 93.06
CN1C[C@@H]2CN(Cc3ccsc3)CCC[C@]2(C(=O)O)C1.O=C(O)C(F)(F)F.O=C(O)C(F)(F)F | 3.355

Structure (SMILES) | Percent Effect [%]
Cc1ccccc1C(=O)N1C[C@@H]2[C@@H](CN(C)CCc3ccccn3)[C@@H]2C1 | -8.245
Cc1noc(C)c1CN(C)Cc1csc(-c2ncccn2)n1 | 0.1209
CCOCCN1Cc2ncn(C)c2C(COCC2CCOCC2)C1.O=C(O)C(F)(F)F.O=C(O)C(F)(F)F (stereo not given) | -3.886
CN(C(=O)c1ncn2c1CN(C)S(=O)(=O)c1ccccc1-2)C1CC1.O=C(O)C(F)(F)F | 110.5
Cc1cc(NC(=O)CN2CCCC2c2noc(C3CC3)n2)no1 (stereo not given) | 3.572
CN(Cc1csc(-c2ccccc2)n1)Cc1ncccc1C(=O)O | 4.154
Cc1ccc(C(CNCC2CC2)N2CCOCC2)s1 (stereo not given) | -12.57
Cc1ccc(CC(=O)N2CCCC(c3cc(C)[nH]n3)C2)cn1 (stereo not given) | -0.4689
Cn1cc(C2CCCN2Cc2csc(C(C)(C)C)n2)cn1 (stereo not given) | 3.745
O=C(O)C(F)(F)F.c1coc(CN2CCO[C@H]3[C@H](OCC4CCCC4)CC[C@@H]32)c1 | 101
CN(C)Cc1cc(=O)n2c(n1)CN(CC1CC1)CCC2 | 1.173
CCC(=O)N1CCC2(CC1)C(c1cccnc1)CC(=O)N2CCOC.O=C(O)C(F)(F)F (stereo not given) | 110.5
O=C(O)C(F)(F)F.O=C(c1ccoc1)N1CCO[C@]2(CCC[C@H]2COCc2cccnc2)C1 | 1.703
Cc1ccc(CN2CCCn3c(nc(CN4CCCC4)cc3=O)C2)s1.O=C(O)C(F)(F)F.O=C(O)C(F)(F)F | -4.249
CN1CCN(C2CCN(Cc3nnc(C(C)(C)C)o3)CC2)C1=O | 116.2
CCn1nc2c(cc1=O)CN(Cc1nc(-c3ccsc3)no1)CC2 | -2.212
Cc1ncsc1-c1nnc(C2CCN(Cc3ccc(F)cc3)CC2)o1 | -4.23
Cc1cnn(-c2ccc(C(=O)N3CCCC(n4ccnc4C)C3)cc2)c1 (stereo not given) | 110
COC(C)(C)C(=O)N1CCC(c2cc(CN(C)C)n(C)n2)CC1.Cl | 119.7
Cc1nccc(CN2CCC(c3nnsc3S(C)(=O)=O)CC2)n1 | 2.937
CCN(Cc1ccoc1)C(=O)NC1CCN(CC2CC2)C1 (stereo not given) | -6.123
CN(C)C[C@@H]1CN(C(=O)c2cc(-c3ccccc3)n[nH]2)C[C@@H]1CO | 104.8
Cc1cccc(-c2c[nH]c(C3CCCN3C(=O)Cn3cc(C)cn3)n2)c1 (stereo not given) | -5.472
CC(c1nccs1)N(C)S(=O)(=O)NCc1ccccc1 (stereo not given) | 97.09
Cc1ccc(SCCN(C)C(=O)c2cn([C@H]3CC[C@@H](N)CC3)nn2)cc1 | 1.127

Structure (SMILES) | Percent Effect [%]
CCOC(=O)c1nnc2ccccc2c1N1CCN(C(C)C)CC1 | -0.1532
COc1ccc(Cl)cc1NCCC(=O)NCCNc1cnccn1 | 93.92
Cc1cc(C(=O)NCCCn2nccc2C2CC2)c(=O)[nH]c1C | -16.3
CCCC(=O)N1CCC2(CC1)CN(Cc1cccc(C)n1)C(=O)CO2 | 88.89
Cc1nc(C)n(CC2CCCN2CC(=O)NCCc2ccccc2)n1 (stereo not given) | 5.202
O=C(CN1C(=O)c2ccccc2CS1(=O)=O)c1ccccc1 | -5.153
O=C(NCCC1CN(Cc2cccnc2)CCO1)c1ccsc1 (stereo not given) | -9.218
O=C(NCc1nncn1-c1ccccc1)C1CC(=O)N(CC2CC2)C1 (stereo not given) | -5.786
COc1ccccc1CN1CC[C@H]2[C@@H](C1)[C@H](c1ccsc1)CN2C(C)=O | 109
Cc1ccc(=O)n(Cc2nc(C(C)OCC(C)C)no2)n1 (stereo not given) | -10.1
COc1cc(N2CC3(CCN(S(=O)(=O)C4CC4)C3)C2)ncn1 | -10.78
CN(CC1CCOC1)S(=O)(=O)c1cccc(C(=O)N2CCCCCC2)c1 (stereo not given) | 127.8
Cc1nnc(C(C)N2CCN(Cc3ccc(C#N)cc3)CC2)o1 (stereo not given) | 2.063
CC(NC(=O)C1CCN(C(=O)C2CC2)CC1)c1nncn1C(C)C (stereo not given) | -33.62
COc1cccc(COCC(=O)N2CCN(CC(C)(C)O)CC2)c1 | -0.1486
Cc1cc(C(=O)NCCN2CCCCC2)nn1C(C)(C)C | 88.73
C[C@@H]1CN(Cc2c[nH]c(CC3CCCC3)n2)CC[C@]1(C)O | 8.823
CCOc1ncccc1C(=O)N1CCCC(n2nc(C)nc2C)C1 (stereo not given) | -3.094
Cc1cccc(CNC2CCN(CCc3ccncc3)CC2)c1C | -28.44
Cc1csc(CCCNC(=O)[C@H]2CNC[C@@H](C(=O)N3CCCC3)C2)n1 | 5.026
Cc1cc(C)c2nc(C)c(C(=O)N3CCC(CCN(C)C)CC3)cc2c1 | 84.1
CCOCC1c2c(ncn2C)CCN1C(=O)c1cnc(C)cn1.O=C(O)C(F)(F)F (stereo not given) | 107
O=C(O)C(F)(F)F.c1coc(CN2CCO[C@H]3[C@H](OCC4CC4)CC[C@@H]32)c1 | 120.5
O=C(CCCn1ccnc1)N1CCC2(CC1)[C@H](O)C[C@@H]2OCCO | 0.2303
COCCOc1ccnc(-c2noc([C@@H]3CCCN3C3CCC3)n2)c1 | -11.59

Structure (SMILES) | Percent Effect [%]
CCOc1ncnc2c1CCN(C(=O)CN(C)C)CC2.O=C(O)C(F)(F)F | -0.06996
Cc1cnn(CCNCc2ccccc2C#N)c1 | -11.13
CCn1c(N)nc2cc(C(=O)N3CCCN(C)CC3)cnc21 | -5.515
Cc1cccc(-c2nc(C)nn2CC(=O)NC(C)C2CC2)c1 (stereo not given) | 96.27
CC(C)c1noc(C(C)N2CCN(Cc3noc(C4CC4)n3)CC2)n1 (stereo not given) | 18.72
Cc1cccc(S(=O)(=O)N2C[C@H]3C[C@H](C(=O)NCC4CC4)[C@@H](C2)O3)c1 | -9.673
C=C(C)COc1cccc(C(=O)N2CCC3(CC2)CN(C)CCN3C)c1 | -0.7727
CCc1cc(N2CCC(NC3CCOCC3)CC2)nc(N(C)C)n1 | -0.7364
CN(C)c1cncc(C2CCN(CC(N)=O)CC2)n1 | 103
CCCN1CCCn2nc(CNC(=O)CN(C)C3CCCC3)cc2C1 | -1.804
CN(C)[C@@H]1CN(Cc2ccco2)C[C@@H]2CCCO[C@@H]21.O=C(O)C(F)(F)F.O=C(O)C(F)(F)F | 5.089
O=C(Cn1ncc(N2CCNCC2)cc1=O)NCCc1ccc(F)cc1 | -10.43
CCC[C@H]1CN(CCOC)C[C@@H]1NC(=O)Cn1cc(C)cn1 | -1.609
CCc1cnccc1C(=O)NC1CCN(C(=O)OC)CC1 | 94.08
Cn1ncc(NCc2cccc(COC(C)(C)C)c2)c(Cl)c1=O | -1.578
COCc1nc2cc(NCc3nc(C)cs3)ccc2o1 | 14.28
Cc1cc(C(=O)NC2CCc3nc(C)cn3C2)[nH]n1 (stereo not given) | -4.172
COc1ccc(-c2nnc(C(C)N3CCOC(C)(C)C3)o2)cc1 (stereo not given) | -4.024
CCSCCNC(=O)Nc1cc(C(=O)N2CCOCC2)ccc1Cl | 4.121
CCc1nsc(NC2CC(=O)N(C(C)(C)C)C2)n1 (stereo not given) | -4.433
Cc1nnc(CN(Cc2ccccc2C(F)(F)F)C2CC2)o1 | -10.33
NCC1Cc2cc(-c3cncc(C(=O)N4CCOCC4)n3)cc(Cl)c2O1 (stereo not given) | -2.851
CCN1CCC(CC(=O)N2CCN(c3ccccc3OC)CC2C)CC1 (stereo not given) | 10.24
Cc1cnn(CC2CCCN2C(=O)CCc2ccc3c(c2)OCO3)c1 (stereo not given) | 126.1
CC(C1CCN(Cc2c(Cl)cncc2Cl)CC1)N1CCOCC1 (stereo not given) | 1.146
